# Screens as filed in PubChem.
# This excerpt belongs to a sample that is enriched for hits.
# AmpC inh detg: qHTS Inhibitors of AmpC Beta-Lactamase (assay with detergent); 370,000 compounds, 0.041% hits; Potency, µM (series often up to 114 µM), most hits filed as inhibitors; AmpC hydrolysis of nitrocefin, absorbance 480 nm, 0.01% Triton; further: nearly all actives have a fitted effect of over 25% in size
# Target sequence (P00811 whole entry, looked up): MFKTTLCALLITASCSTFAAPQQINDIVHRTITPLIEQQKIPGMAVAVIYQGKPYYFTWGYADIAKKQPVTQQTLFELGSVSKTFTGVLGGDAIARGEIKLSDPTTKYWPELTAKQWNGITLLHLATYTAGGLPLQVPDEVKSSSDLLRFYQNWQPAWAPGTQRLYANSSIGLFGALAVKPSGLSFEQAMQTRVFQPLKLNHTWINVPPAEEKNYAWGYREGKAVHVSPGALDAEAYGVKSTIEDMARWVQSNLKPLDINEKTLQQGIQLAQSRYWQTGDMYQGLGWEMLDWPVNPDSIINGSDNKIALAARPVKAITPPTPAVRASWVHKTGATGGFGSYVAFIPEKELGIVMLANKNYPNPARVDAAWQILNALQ
#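 20 mM phosphate pH 7.0 + 0.01% (detergent screen) or 0.0001% Triton X-100; 5.3 nM AmpC reagent; cpd preinc 15 min RT; nitrocefin (800 uM stock) to start; A480 q20 s × 4 min; Activity was normalised to no-enzyme and no-compound control wells.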
# CHX counter: Cycloheximide Counterscreen for Small Molecule Inhibitors of Shiga Toxin; cell reporter, cycloheximide protein synthesis inhibition counterscreen; max response, %; 300,000 compounds, 12% hits; in the data active means max response mostly above about 13%, no sharp cut-off; inactive means mostly below about 14%; further: read at 38.3 µM for the half of the compounds with a filed dose
# NS1 inh: qHTS Assay for Inhibitors of Influenza NS1 Protein Function | AID 2326, 2010 | 270,000 compounds, 0.4% hits | Potency, µM (series often up to 46.1 µM); calls by dose curve; further: actives are rising curves; nearly all actives have a fitted effect of over 50% in size
#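 A cell-based growth assay was used: compounds that relieve NS1-induced slow growth of budding yeast raise OD600. Assay medium was yeast nitrogen base with ammonium sulphate and -URA supplement, pH 6.0, with 2% galactose.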
# Shiga toxin inh: A qHTS for Small Molecule Inhibitors of Shiga Toxin. Vero cells, Shiga toxin protein synthesis inhibition reporter. inhibition, % at 38.7 µM. 290,000 compounds, 9.2% hits; in the data active means inhibition mostly above about 28%, no sharp cut-off; inactive means mostly below about 43%
# AmpC inh no detg: qHTS Inhibitors of AmpC Beta-Lactamase (assay without detergent); P00811; AmpC nitrocefin hydrolysis, absorbance 480 nm, 0.0001% Triton; Potency, µM (series often up to 57.1 µM), most hits filed as inhibitors; 330,000 compounds, 0.52% hits; AID 485341, 2010; further: nearly all actives have a fitted effect of over 20% in size
#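 AmpC (5.3 nM in the dispensed reagent) in 20 mM phosphate pH 7.0 with 0.01% (detergent screen) or 0.0001% Triton X-100 was preincubated with compounds for 15 min at room temperature. Nitrocefin was then added from an 800 uM solution, and hydrolysis was followed at 480 nm.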
# Numbers stand for hits; n = inactive; u = inconclusive; x = no result given; + = active, no number. Unless noted, the call rests on the fitted dose curve; in most records, active means well fitted curve in the direction sought with a large enough effect; inconclusive means small, poorly fitted or top-dose-only effect, or another doubt; inactive means no such curve, though single readings can be large; an effect the other way counts as inactive or inconclusive.
SMILES,AmpC inh detg,CHX counter,NS1 inh,Shiga toxin inh,AmpC inh no detg
Cc1ccc(N2C(=N)/C(=C3/Nc4ccccc4S3)C(c3ccccc3)C2=O)cc1 (stereo unspecified),u,44,n,62,n
O=C(CSc1nc2nc(-c3cccs3)cc(C(F)(F)F)c2c(=O)[nH]1)Nc1c(F)c(F)c(F)c(F)c1F,n,n,n,n,n
CCn1c(SCC(=O)N2CCOCC2)nnc1C(C)NC(=O)c1ccccc1 (stereo unspecified),n,n,n,n,n
CC(NC(=O)COC(=O)CCN1C(=O)C2CC=CCC2C1=O)c1ccc(Br)cc1 (stereo unspecified),n,x,x,x,n
C=CCNC(=O)c1ccc(OC2CCN(S(=O)(=O)N(C)C)CC2)cc1,n,50.5,n,95.4,n
Cc1ccc(S(=O)(=O)NCc2ccco2)cc1C,n,n,n,n,n
Cc1cc(C(=O)N2CCCC(N3CCN(c4cccc(Cl)c4)CC3)C2)nn1C (stereo unspecified),n,18.9,n,n,n
Cc1cc(C)c(C(=O)CSc2nnc(N)s2)cc1C,n,26,n,n,n
O=C(NCCc1ccccc1)NC1CCCCC1,n,38.7,n,52.2,n
O=C(Nc1ccc(OCc2ccccc2)cc1)Nc1ccccc1C(=O)NCCCN1CCOCC1,n,35,n,48,n
O=C(CCc1nc(-c2ccccc2)no1)NCCc1ccccc1,n,n,n,n,n
CN1CCc2c(sc(NC(=O)c3ccc([N+](=O)[O-])o3)c2C(N)=O)C1,n,27,n,25,n
O=C(NCc1cccnc1)Nc1cccc(F)c1,n,n,n,n,n
COc1ccc(-c2csc(NC(=O)C3=COCCO3)n2)c(OC)c1,u,x,x,x,n
COCC(=O)Nc1nnc(-c2ccc(C(C)(C)C)cc2)s1,n,52,n,91,n
COc1cc(C2C(C#N)=C(N)Oc3cc(C)n(CCN4CCOCC4)c(=O)c32)cc(OC)c1OC (stereo unspecified),n,41,n,n,n
O=C(CC1NCCNC1=O)Nc1ccc(F)c(Cl)c1 (stereo unspecified),n,x,x,x,x
N#CCCN(C(=O)CSc1nc2ccccc2c(=O)[nH]1)c1ccc(F)cc1,x,x,x,x,n
CCOC(=O)c1ccc(CN(Cc2ccc(F)cc2)S(=O)(=O)c2ccc(F)cc2)cc1,n,x,x,x,x
CC(=O)NC12CC3CC(C1)CC(C(=O)OCC(=O)NC(=O)c1cccn1C)(C3)C2,n,20,n,n,n
O=C(COCc1cc(-c2ccc3c(c2)OCO3)on1)NCc1ccc(F)cc1,n,x,x,x,x
CC(C)c1ccc(NC(=S)N2CCN(C)CC2)cc1,n,36.9,n,37.1,n
CC(=O)N(/N=C1\Sc2ccccc2C1=O)c1cccc(C)c1,n,58,n,142,n
CCCC(=O)c1ccc2c(c1)OCCO2,n,n,n,n,n
Cc1c(C(=O)NC2CCCCC2)oc2ccc(F)cc12,n,50.9,n,113.5,n
SMILES,AmpC inh detg,CHX counter,NS1 inh,Shiga toxin inh,AmpC inh no detg
CNC(=O)c1sc2ncccc2c1-n1cccc1,n,x,x,x,x
NC(=O)c1ccccc1NC(=O)Nc1ccc(F)c(Cl)c1,n,42,n,56,n
CN1C(=O)c2c(sc3c2CCCC3)NC1c1ccccc1O (stereo unspecified),n,19,n,49,n
COc1cc(Cl)c(C)cc1NC(=O)CCn1c(=O)c2cccn2c2cccnc21,n,x,x,x,x
On1c(-c2ccccc2)nc2ccccc21,n,n,n,n,n
O=C(NCc1ccccc1Cl)NCc1ccccc1Cl,n,n,n,n,n
Cc1ccccc1OCC(O)Cn1nnc2ccccc21 (stereo unspecified),n,50.3,n,79.4,n
COc1cc(NS(=O)(=O)c2cc3c(cc2C)n(C)c(=O)c(=O)n3C)cc(OC)c1,n,x,x,x,x
O=C(NC1CCCC1)c1ccc2c(=O)n(Cc3ccccc3)c(SCc3ccc([N+](=O)[O-])cc3)nc2c1,n,x,x,x,x
COC(=O)c1cccc(NC(=O)/C=C/c2cccc([N+](=O)[O-])c2)c1,n,15,n,n,n
O=C1/C(=C/c2ccc(Cl)cc2)SC(=S)N1CCC(=O)N1CCCCC1CCO (stereo unspecified),n,n,n,n,n
COc1ccccc1N1CCN(/N=C/c2cc([N+](=O)[O-])ccc2Cl)CC1,n,n,x,n,n
CC1CCCCN1C(=O)C1CC(c2ccc(F)cc2)=NO1 (stereo unspecified),n,58.8,n,90.3,n
CCCC(=O)OCc1cnc(C)c2oc(=O)c(C(=O)Nc3ccccc3)cc12,n,x,x,x,x
CCN1CCN(Cc2ccc(NC(=O)Nc3ccccc3)cc2)CC1,u,46,n,+,n
Cc1ccc(C)c(C(=O)CSc2n[nH]c(C)n2)c1,u,n,n,n,n
NNc1ccccc1C(F)(F)F,n,28,x,n,n
CCC(=O)n1nc(-c2ccccc2)nc1NCc1ccccc1,n,23,n,71,n
COc1cc(OC)cc(C(=O)N[C@H](C(=O)OCC(=O)Nc2ccc(C)cc2C)C(C)C)c1,n,n,n,n,n
CCc1ccc(NC(=O)CSCCO)cc1,n,n,n,37,n
O=C(CSc1ncccn1)NCc1ccccc1Cl,n,49.5,n,68.1,n
Cc1cccc(NC(=O)c2cnn(-c3ccccc3)c2C)c1C,n,27.3,n,41.2,n
CCN(CC)S(=O)(=O)c1nnc(NC(=O)COc2ccc(Cl)cc2)s1,n,x,x,x,x
CC(NC(=O)c1sc2ccccc2c1Cl)C1CCCO1 (stereo unspecified),n,36,n,n,n
O=C(Nc1ccc(N2CCN(CCOc3ccc(Cl)cc3)CC2)c(C(=O)O)c1)c1ccc(F)cc1,n,x,x,x,x
SMILES,AmpC inh detg,CHX counter,NS1 inh,Shiga toxin inh,AmpC inh no detg
Cc1ccnc(NC(=O)c2ccc(Cl)c(NC(=O)c3ccccc3C)c2)c1,n,16.4,n,n,n
O=C(NCCCN1CCCC1=O)C1CCC(CNS(=O)(=O)c2ccc(Cl)cc2)CC1 (stereo unspecified),n,n,n,n,n
CCc1ccc(/C=N/NC(=O)c2cc(C)on2)s1,n,35,n,+,n
C/C(=N\NC(=O)c1ccccc1O)c1ccc(NC(=O)c2ccccc2)cc1,u,38,n,69,n
O=C1NC(c2ccccc2Cl)=N/C1=C/c1ccco1,n,38,n,61,n
Cc1ccc(C(=O)Nc2cc([N+](=O)[O-])ccc2F)s1,u,n,n,+,n
COc1ccc(NC(=O)CN(c2cc(C)cc(C)c2)S(=O)(=O)c2c(C)noc2C)cc1Cl,n,x,x,x,x
Cc1cc(C(=O)CN2C(=O)NC3(CCCCC3C)C2=O)c(C)n1Cc1cccs1 (stereo unspecified),u,101,n,75,n
O=C(COC(=O)c1cccnc1Nc1ccccc1F)NC1CC1,n,14,n,n,n
N=C1SCC(=O)N1c1ccccc1Cl,n,n,n,n,n
Cc1ncc(CO)c(/C=N/NC(=O)c2cc3c(s2)CCCC3)c1O,n,n,n,n,n
